The whole screen tested about 5,500 compounds, of which about 2,000 (36%) were called active. About 18% were inconclusive and are not listed. Cut-off read from the data, not from the text of the source: active = normalized growth mostly below about 0.91 (no sharp cut-off); inconclusive = no clear call, values can overlap the other calls; inactive = mostly above about 0.92. This is one part of the list.
Experiment: chemical genetic growth profiling, strain panel (AID 1159580);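 note: tested at 20 µM; growth read once vehicle control cultures reached saturation at 30 °C; 1 = growth at the plate median or of vehicle wells; lower values mean less growth of the strain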
Conditions: S. cerevisiae deletion strains, growth OD

Measured: normalized growth

CC1CC(OC(=O)c2ccccc2O)CC(C)(C)C1 (stereo not given)
inactive: locus YAL021C, strain ccr4, stronger effect = lower value 0.977 | locus YAL026C, strain drs2, stronger effect = lower value 0.989 | locus YAL030W, strain snc1, stronger effect = lower value 0.985 | locus YBL061C, strain skt5, stronger effect = lower value 0.97 | locus YBR009C, strain hhf1, stronger effect = lower value 0.914 | locus YBR023C, strain chs3, stronger effect = lower value 0.974 | locus YBR171W, strain sec66, stronger effect = lower value 0.987 | locus YBR231C, strain swc5, stronger effect = lower value 0.961 | locus YBR279W, strain paf1, stronger effect = lower value 0.98 | locus YCL011C, strain gbp2, stronger effect = lower value 0.969 | locus YCL016C, strain dcc1, stronger effect = lower value 0.991 | locus YCL061C, strain MRC1, stronger effect = lower value 0.983 | locus YCL069W, strain vba3, stronger effect = lower value 0.987 | locus YCR088W, strain abp1, stronger effect = lower value 0.99 | locus YDL005C, strain med2, stronger effect = lower value 0.968 | locus YDL040C, strain nat1, stronger effect = lower value 0.983 | locus YDR001C, strain nth1, stronger effect = lower value 0.984 | locus YDR069C, strain doa4, stronger effect = lower value 0.943 | locus YDR137W, strain rgp1, stronger effect = lower value 0.922 | locus YDR159W, strain sac3, stronger effect = lower value 0.977 | locus YDR195W, strain ref2 0.968 | locus YDR297W, strain sur2, stronger effect = lower value 0.973 | locus YDR334W, strain swr1, stronger effect = lower value 0.985 | locus YDR335W, strain msn5, stronger effect = lower value 0.992 | locus YDR392W, strain spt3, stronger effect = lower value 0.89 | locus YEL003W, strain gim4, stronger effect = lower value 0.974 | locus YEL037C, strain rad23, stronger effect = lower value 0.987 | locus YEL061C, strain CIN8 (second series), stronger effect = lower value 0.965 | locus YER015W, strain faa2, stronger effect = lower value 0.975 | locus YER016W, strain bim1, stronger effect = lower value 0.982 | locus YER111C, strain swi4, stronger effect = lower value 0.985 | locus YER155C, strain BEM2 (second series), stronger effect = lower value 0.982 | locus YFR010W, strain ubp6, stronger effect = lower value 0.971 | locus YGL167C, strain pmr1, stronger effect = lower value 0.962 | locus YGL173C, strain kem1, stronger effect = lower value 0.967 | locus YGL227W, strain vid30, stronger effect = lower value 0.978 | locus YGL240W, strain doc1, stronger effect = lower value 0.933 | locus YGL253W, strain hxk2, stronger effect = lower value 1 | locus YHR013C, strain ard1, stronger effect = lower value 0.865 | locus YHR027C, strain rpn1, stronger effect = lower value 0.989 | locus YHR030C, strain SLT2, stronger effect = lower value 0.94 | locus YHR079C, strain IRE1, stronger effect = lower value 0.958 | locus YHR142W, strain chs7, stronger effect = lower value 0.978 | locus YJL092W, strain hpr5, stronger effect = lower value 0.985 | locus YJL095W, strain BCK1 (second series), stronger effect = lower value 0.993 | locus YJL095W, strain BCK1, stronger effect = lower value 1.01 | locus YJL115W, strain asf1, stronger effect = lower value 1 | locus YJL129C, strain trk1, stronger effect = lower value 0.896 | locus YJL154C, strain vps35, stronger effect = lower value 0.987 | locus YJL164C, strain tpk1, stronger effect = lower value 0.97 | locus YJL166W, strain qcr8, stronger effect = lower value 0.943 | locus YJL187C, strain SWE1, stronger effect = lower value 0.974 | locus YJR066W, strain TOR1, stronger effect = lower value 0.943 | locus YKL160W, strain elf1, stronger effect = lower value 0.993 | locus YKR026C, strain gcn3, stronger effect = lower value 0.953 | locus YKR091W, strain srl3, stronger effect = lower value 0.981 | locus YLL001W, strain dnm1, stronger effect = lower value 1.01 | locus YLL026W, stronger effect = lower value 0.98 | locus YLL041C, strain sdh2, stronger effect = lower value 0.989 | locus YLR027C, strain aat2, stronger effect = lower value 0.972 | locus YLR113W, strain HOG1, stronger effect = lower value 1 | locus YLR221C, strain rsa3, stronger effect = lower value 0.925 | locus YLR258W, strain gsy2, stronger effect = lower value 0.97 | locus YLR262C, strain YPT6 (second series), stronger effect = lower value 0.904 | locus YLR320W, strain mms22, stronger effect = lower value 0.952 | locus YLR342W, strain FKS1, stronger effect = lower value 0.949 | locus YLR357W, strain rsc2, stronger effect = lower value 0.975 | locus YLR370C, strain arc18, stronger effect = lower value 0.978 | locus YLR384C, strain iki3, stronger effect = lower value 0.997 | locus YML120C, strain ndi1, stronger effect = lower value 0.987 | locus YMR058W, strain fet3, stronger effect = lower value 0.981 | locus YMR125W, strain sto1, stronger effect = lower value 0.975 | locus YMR129W, stronger effect = lower value 0.998 | locus YMR205C, strain PFK2, stronger effect = lower value 0.906 | locus YMR231W, strain pep5, stronger effect = lower value 1 | locus YNL071W, strain lat1, stronger effect = lower value 0.974 | locus YNL183C, strain NPR1, stronger effect = lower value 0.947 | locus YNL209W, strain ssb2, stronger effect = lower value 0.983 | locus YNL248C, strain rpa49, stronger effect = lower value 0.989 | locus YNL322C, strain KRE1 (second series), stronger effect = lower value 0.99 | locus YNR049C, strain mso1, stronger effect = lower value 0.982 | locus YOR001W, strain rrp6, stronger effect = lower value 0.996 | locus YOR070C, strain gyp1, stronger effect = lower value 0.989 | locus YOR080W, strain dia2, stronger effect = lower value 0.968 | locus YOR083W, strain WHI5, stronger effect = lower value 1 | locus YOR106W, strain vam3, stronger effect = lower value 0.951 | locus YOR231W, strain MKK1, stronger effect = lower value 0.958 | locus YOR265W, strain rbl2, stronger effect = lower value 0.989 | locus YOR270C, strain vph1, stronger effect = lower value 0.977 | locus YOR290C, strain snf2, stronger effect = lower value 0.915 | locus YPL051W, strain arl3, stronger effect = lower value 1.01 | locus YPL078C, strain atp4, stronger effect = lower value 0.995 | locus YPL106C, strain sse1, stronger effect = lower value 0.974 | locus YPL240C, strain hsp82, stronger effect = lower value 0.958 | locus YPL256C, strain CLN2, stronger effect = lower value 0.94

Source: PubChem BioAssay AID1159580 (chemical genetic matrix, 2015)
